ASM inhibitor: inhibitors of human secretory acid sphingomyelinase. P17405. placental ASM, HMU-PC fluorogenic substrate, 60 min. AID 504937. Potency, µM (highest dose often 57.5 µM), without a hit: at the top dose activity change, negative = inhibition, usual class: inhibitors. 0.006% of 340,000 active; further: potency means the concentration at half of the fitted maximal effect
Target sequence (P17405 47-631 limits assumed): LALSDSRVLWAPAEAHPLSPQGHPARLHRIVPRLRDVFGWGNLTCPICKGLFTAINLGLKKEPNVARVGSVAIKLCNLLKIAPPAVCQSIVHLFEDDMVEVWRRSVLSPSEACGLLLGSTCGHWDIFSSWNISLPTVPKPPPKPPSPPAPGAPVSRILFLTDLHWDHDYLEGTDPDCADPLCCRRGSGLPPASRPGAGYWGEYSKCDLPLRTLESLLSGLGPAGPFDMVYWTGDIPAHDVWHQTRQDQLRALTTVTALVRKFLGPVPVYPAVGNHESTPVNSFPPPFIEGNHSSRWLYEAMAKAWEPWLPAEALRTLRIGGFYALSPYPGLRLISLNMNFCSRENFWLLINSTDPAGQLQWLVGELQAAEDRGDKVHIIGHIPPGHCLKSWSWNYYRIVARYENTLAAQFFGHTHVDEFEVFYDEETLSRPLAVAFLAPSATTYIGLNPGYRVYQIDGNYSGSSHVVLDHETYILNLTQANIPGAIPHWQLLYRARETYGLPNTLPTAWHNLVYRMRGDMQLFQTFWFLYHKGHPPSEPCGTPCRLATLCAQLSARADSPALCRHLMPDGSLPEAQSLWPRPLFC
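Human placenta-derived ASM preincubated with compound 10 min at room temperature, then reacted with 9 uM (final) fluorogenic HMU-PC substrate for 60 min at 37 C. Stop solution raises pH to 10; fluorescence read at Ex 386/Em 447 nm.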
Mito fusion yeast: inhibitors of mitochondrial division or activators of mitochondrial fusion; S. cerevisiae fusion-defective mutant growth rescue, CellTiterGlo 48 h; Potency, µM (titrated, usually from 46.1 µM), without a hit: at the highest dose growth rescue (activation), most hits filed as activators; 0.23% of 320,000 active; further: potency means the concentration at half of the fitted maximal effect; % of control where 0% means no effect; nearly all actives have a fitted effect of over 45% in size
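Yeast fusion mutant, YPEG (non-fermentable carbon), compound, 48 h at 37C non-permissive; CellTiterGlo added, 10 min RT, luminescence read. Rescued growth = division inhibition.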
mIDH1 inhibitor: human IDH1 R132H inhibition. IDH1-R132H enzyme, NADPH consumption, diaphorase/resazurin fluorescence. Potency, µM (top dose mostly 76.6 µM), without a hit: at the top dose activity change, negative = inhibition, actives largely listed as inhibitors. 0.093% of 390,000 active. AID 602179; further: potency means the concentration at half of the fitted maximal effect; on the % scale 0 is the no-effect control and ±100 the full control effect; nearly all actives have a fitted effect of over 65% in size
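IDH1-R132H (0.5 ug/mL) preincubated 30 min with compound, then NADPH (0.016 mM) and alpha-KG (2 mM) added; 80 min at RT, pH 7.5. Remaining NADPH coupled via diaphorase/resazurin to fluorescence (540/590 nm); concentration-response curves normalized to no-enzyme control.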
RGS4 inhibitor: human RGS4 inhibition; Transcreener GDP fluorescence polarization, RGS4-accelerated GTP hydrolysis; Potency, µM (doses to about 114 µM), inactives show at the highest dose activity change, negative = inhibition, hits mostly inhibitors; 0.039% of 390,000 active; AID 504845; further: potency means the concentration at half of the fitted maximal effect; on the % scale 0 is the no-effect control and ±100 the full control effect; nearly all actives have a fitted effect of over 75% in size
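MLSMR compounds (23 nl, pin-transferred) preincubated 10 min at room temperature with a 500nM (2x) first reagent, then RGS4 at 900nM (2x) plus Transcreener GDP mix added; fluorescence polarization (620/688 nm) read before and after 90 min at 30 °C.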
LDHA inh: LDHA (human) enzyme inhibition | P00338 | purified LDHA, NADH/diaphorase-resazurin fluorescence; active compounds read low | activity change, % (values are at about 110 or 230 µM) | 0.15% of 480,000 active | AID 1347041; in the data active means activity change below about -30%; inconclusive means mostly about -25% to -30%;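 further: plate controls were DMSO wells for no effect and wells without enzyme for full effect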
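Human LDH5 (2 nM) was incubated with 0.06 mM NADH and 0.2 mM pyruvate for 5 min at room temperature in Tris pH 7.4. Remaining NADH was coupled through diaphorase/resazurin, and resorufin fluorescence was read at 0 and 20 min.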
ClpP mod: qHTS Assay for Activators of ClpP | 1.9% of 340,000 active | purified B. subtilis ClpP, FRET peptide cleavage, 20 min | ATP-dependent Clp protease proteolytic subunit (Bacillus subtilis (strain 168)), P80244 | Potency, µM (doses to about 57.5 µM), without a hit: top-dose activity change, negative = active | AID 651965, 2013; active means well fitted falling curve with a large enough effect; inconclusive means small, poorly fitted or top-dose-only effect; inactive means no such curve, though single readings can be large or run the other way; further: potency means the concentration at half of the fitted maximal effect; the source files actives as falling curves though it sought activators and does not explain the sign; nearly all actives have a fitted effect of over 65% in size
Target sequence (P80244 whole entry, looked up): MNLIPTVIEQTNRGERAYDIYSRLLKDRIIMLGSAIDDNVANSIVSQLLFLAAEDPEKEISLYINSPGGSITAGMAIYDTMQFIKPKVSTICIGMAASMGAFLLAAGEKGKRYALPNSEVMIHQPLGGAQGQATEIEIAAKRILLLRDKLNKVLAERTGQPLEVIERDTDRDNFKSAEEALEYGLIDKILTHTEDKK
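Buffer: 100 mM Tris/HCl pH8, 100 mM KCl, 0.05% low protease BSA, 2.5% glycerol, 0.01% Tween-20. ClpP 10 microg/mL final; 20 min RT; delta FRET normalized to ADEP and DMSO controls.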
Active calls of the source: *; i = inactive; u = inconclusive; x = no result shown; ! = repeats disagree; [ ] = remark or other dose. Only a selection was taken, and hits are over-represented in it overall. Unless noted, the call rests on the fitted dose curve; in most records, active means well fitted curve in the direction sought with a large enough effect; inconclusive means small, poorly fitted or top-dose-only effect, or another doubt; inactive means no such curve, though single readings can be large; an effect the other way counts as inactive or inconclusive.

SMILES	ASM inhibitor	Mito fusion yeast	mIDH1 inhibitor	RGS4 inhibitor	LDHA inh	ClpP mod
COc1ccc(N2C(=O)CN(Cc3ccccc3OC)[C@H]3CS(=O)(=O)C[C@H]32)cc1Cl	x	x	x	x	4.0	x
Cc1cc(=O)oc2cc(OCc3nnc(-c4ccccc4Br)o3)ccc12	215.8%	-3.2%	10.1%	-47.9%	-0.2	28.2µM*
CCNc1c(NC(=O)Nc2ccc(C)cc2)c(=O)oc2ccccc12	x	x	x	x	8.7	x
Cc1ccc(F)cc1NC(=O)c1nn(C)c(=O)c2ccccc12	x	x	x	x	-3.1	x
O=C(COc1ccccc1)NCC(c1ccco1)N1CCN(c2ccccc2F)CC1 (stereo not given)	-2.4%	13.5%	1.5%	-8.1%	-3.3	1.78µM*
NC(=O)c1ccsc1NC(=O)c1ccc2c(c1)CCCC2	-3.3%	u	14.8%	-8.0%	-3.1	-14.8%
COc1ccc(C2(CNC(=O)c3ccccc3)CCCCC2)cc1OC	x	x	x	x	-15.8	x
COc1cc(-c2nnc(SCC(=O)N3CCOCC3)o2)cc(OC)c1OC	-1.0%	-5.5%	2.6%	-6.8%	-6.2	-1.1%
CC(C)n1nc(C(=O)Oc2ccc(Cl)cc2)c2ccccc2c1=O	-14.9%	1.1%	2.3%	2.0%	-2.9	17.8µM*
Cc1ccc(OCC(=O)Nc2ccc(-c3nc4ncccc4o3)cc2)c(C)c1	-0.7%	7.7%	0.3%	-1.1%	0.2	25.1µM*
COc1cc(-c2nnc(SCC(=O)/C(C#N)=C(\C)N)o2)cc(OC)c1OC	1.1%	-2.8%	-1.4%	15.1%	-4.2	14.1µM*
O=C(CSC1=Nc2ccccc2C2=NC(CC(=O)NC3CCCCC3)C(=O)N12)Nc1ccc(F)cc1 (stereo not given)	x	x	-13.2%	11.7%	-7.4	14.1µM*
O=C(Nc1ccc(C2CC2(Cl)Cl)cc1)c1ccccc1Br (stereo not given)	-8.0%	14.1µM*	7.7%	-13.2%	-5.6	-1.6%
O=C(COC(=O)c1ccccc1NCCO)NCCC1=CCCCC1	i	4.2%	3.2%	-13.2%	1.0	25.1µM*
O=C(Nc1ccc(F)cc1)c1ccc2c(Cl)c3c(nc2c1)CCCC3	x	x	x	x	4.5	x
Nc1ccc(N2CCN(c3cccc(Cl)c3)CC2)cc1	0.8%	3.98µM*	1.4%	-42.2%	2.7	-6.8%
CCOc1ccc(S(=O)(=O)NCc2ccc(F)cc2)c2cccnc12	-3.7%	1.1%	-3.3%	12.1%	4.0	25.1µM*
COc1cc(-c2n[nH]c(=O)o2)cc(OC)c1OC	5.9%	-3.0%	7.1%	8.4%	-0.1	15.8µM*
O=C(NCCc1cccnc1)C1CC2CCC1C2 (stereo not given)	x	x	x	x	1.8	x
N#CC1(c2ccc(NC(=O)c3ccc(Cl)cc3)cc2)CCCC1	x	x	x	x	3.1	x
Cc1ccc(-n2c(-c3ccccc3)cc(C=Nc3ccc(C)c(C)c3)c2-c2ccccc2)cc1	x	x	x	x	-1.7	x
CCOc1ccccc1C(=O)Nc1ccc(OC)c2ncccc12	x	x	x	x	21.8	x
COc1cc2c(cc1NC(=S)Nc1cccc(C)c1)oc1ccccc12	-3.3%	0.0%	-5.3%	-6.6%	4.3	11.2µM*
NS(=O)(=O)c1ccc(Br)c(C(=O)OCc2ccc(Cl)c(Cl)c2)c1	x	x	x	x	-7.8	x
O=C(c1ccc(CN2CCc3ccccc3C2)cc1)N1CCN(c2ccccc2)CC1	3.8%	6.2%	1.8%	4.6%	-0.9	31.6µM*
SMILES	ASM inhibitor	Mito fusion yeast	mIDH1 inhibitor	RGS4 inhibitor	LDHA inh	ClpP mod
NNc1nc2ccc(F)cc2s1	-0.7%	13.5%	6.5%	-37.7%	1.7	-0.9%
O=C(Cn1nnc(-c2ccccc2)n1)Nc1cccc(S(=O)(=O)N2CCCC2)c1	-2.9%	-0.1%	8.4%	-41.6%	-2.0	31.6µM*
CCCOC(=O)COc1ccc2c(=O)c(-c3ccccc3OC)c(C(F)(F)F)oc2c1	x	x	x	x	0.9	x
Cc1cccc(C(=O)NCc2sccc2C)n1	x	x	x	x	3.7	x
Cc1cccc(COc2ccc(CNC(=O)c3nccnc3N)cc2)c1	x	x	x	x	-11.3	x
Cc1ccc2oc(-c3ccc(Cl)cc3Cl)cc(=O)c2c1	x	x	x	x	-6.4	x
O=S(=O)(c1ccc(NC(=S)Nc2ccccc2)cc1)N1CCOCC1	2.2%	-17.0%	-2.7%	-20.1%	-1.8	0.3%
CCC1CCCCN1C(=O)Cn1c(=O)n(-c2ccc(F)c(C)c2)c(=O)c2sccc21 (stereo not given)	x	x	x	x	-38.8*	x
Nc1ccc(O)cc1C(=O)OCC(=O)C12CC3CC(CC(C3)C1)C2	216.4%	-0.4%	-1.3%	-6.9%	16.2	22.4µM*
Cc1nc2sc(C)c(C)c2c(=O)[nH]1	2.8%	2.7%	-10.0%	-16.0%	-3.2	-1.4%
O=C(c1ccc(OC(F)F)cc1)N1CCC(NS(=O)(=O)c2cccs2)CC1	x	x	x	x	4.9	x
CCCCCCNC(=O)Cc1c(O)c2ccccc2[nH]c1=O	-3.1%	2.0%	6.8%	14.4%	-3.7	28.2µM*
CCCCn1nc(C(=O)NCC(c2ccco2)N2CCCC2)c2ccccc2c1=O (stereo not given)	x	x	x	x	-0.2	x
COC(=O)c1ccc(NC(=O)c2cc(-c3cc(C)sc3C)nc3onc(C)c23)cc1	x	x	x	x	2.5	x
CC(C)c1ccc(NC(=O)CSc2ncc(-c3ccc(F)cc3)o2)cc1	x	x	x	x	2.7	x
CN(CC(=O)Nc1ccccc1Br)C(=O)c1cc(Cl)nc2ccccc12	-1.4%	1.4%	-6.8%	4.6%	-2.5	1.2%
CCc1nc(-c2cc3ccc(C)cc3[nH]c2=O)no1	58.9%	u	10.5%	-3.8%	-4.3	14.1µM*
O=C1CCCc2cc(S(=O)(=O)N3CCCC(C(=O)N4CCC5(CC4)OCCO5)C3)ccc2N1 (stereo not given)	x	x	x	x	2.3	x
Cc1nn(C)c(C(=O)NNC(=S)NCC(C)C)c1Cl	-0.4%	-11.9%	0.0%	-37.6%	-4.3	8.91µM*
Cn1c(-c2ccccc2O)cc2ccccc21	-4.5%	1.0%	2.1%	-23.6%	-5.4	15.8µM*
Cc1c(C)c2cc(Cl)c(OCC(=O)NCc3cccnc3)cc2oc1=O	x	x	x	x	2.7	x
COc1cccc(C(=O)Nc2cc3nn(-c4ccccc4)nc3cc2Cl)c1	x	x	x	x	2.7	x
COc1ccc(C2Nc3ccccc3C(=O)N2c2ccc(C)cc2)cc1Cn1nnc2ccccc21 (stereo not given)	123.1%	2.4%	3.5%	20.4%	-4.1	31.6µM*
Cc1cc(=O)oc2cc(OCC(=O)N3CCc4ccccc4C3)ccc12	24.7%	7.7%	7.9%	-3.0%	-2.3	25.1µM*
CCCCOc1ccc(C2OC34CCCCC3C(C#N)(C#N)C2(C#N)C(=N)O4)cc1 (stereo not given)	i	-0.1%	3.3%	-12.0%	14.7	0.8%
CCOc1ccc(-c2nnc(NC(=O)COc3ccccc3F)o2)cc1	x	x	-4.0%	x	-0.5	-17.5%
O=C(Nc1ccccc1C(=O)O)c1ncn[nH]1	7.5%	-1.9%	6.4%	-5.3%	5.4	28.2µM*
